Each structure is given as a SMILES string. Hit rate of the full screen: of about 410,000 compounds, about 5,100 (1.2%) were called active. Roughly 8% stayed inconclusive and do not appear here. No cut-off for these calls is given here. Shown is part of a subset that was picked to be rich in actives.

The nature of this assay: High Throughput Screening for Foot and Mouth Disease Virus Antivirals. The class given is functional. The note with it: read-out: Potency.
In the case of `CN(C)CCNC(=O)C1CCN(Cc2cc3ccccc3n2Cc2ccccc2)CC1`, the AC50 was 398 µM (active).

For the origin of these results see ChEMBL document CHEMBL1201862, “PubChem BioAssay data set” (2004).
